These results are taken from PubChem BioAssay AID686978 (National Center for Advancing Translational Sciences (NCATS), 2013).

Among all 420,000 compounds or so, about 64,000 (15%) were called active. Inconclusive results (about 27%) are left out. Calls follow the shape of the dose curve; as a rule, active = well fitted inhibition curve with a large enough effect; inconclusive = small, poorly fitted or top-dose-only effect; inactive = flat fitted curve, though single readings scatter. A selection follows. Where a call stands in place of a potency, no number is given.
Potency is read from the fitted curve at half-maximal effect.

The assay in a line: qHTS for Inhibitors of human tyrosyl-DNA phosphodiesterase 1 (TDP1): qHTS in cells in absence of CPT. Also: nearly all actives have a fitted effect of over 55% in size. Conditions: DT40 Tdp1-/- hTDP1 cells, no CPT, ATP luminescence, 48 h; activity change, negative = growth inhibition: at 46.2 µM (top of the series). A digest of the protocol: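 DT40 Tdp1-/-;hTDP1 cells, no CPT (DMSO vehicle only), 400 cells/well; compounds pin-transferred; ≥48 hr, 37 °C; CellTiter-Glo 30 min RT dark, luminescence read.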
On the technique in general: Quantitative high-throughput screening tests each substance at several concentrations.
For the molecule `COc1ccccc1OC(C)C(=O)Nc1ccc(S(=O)(=O)Nc2nccs2)cc1` (stereo not given), the Potency entry is “inactive”.

As to `CC(C)c1cc(C(=O)O)on1`, the Potency entry was “inactive”.

Regarding `CCOc1cc(C(=O)OCC(=O)Nc2cccc(C)c2)ccc1OCC(=O)N1CCOCC1`, the Potency entry is “inactive”.

As to `O=C(NN=C1CCC(=NNC(=O)c2cccnc2)CC1)c1cccnc1`, the Potency entry was “inactive”.

For the molecule `COc1ccc(NC(=O)CCNC(=O)Cn2cnc3sc4c(c3c2=O)CCCC4)cc1OC`, the Potency entry is “inactive”.

For the molecule `O=C(NCc1cccnc1)C(=O)Nc1nc(-c2ccccc2)cs1`, the Potency result is “inactive”.

`O=C(O)C1CC=CCC1C(=O)Nc1ccccc1C(=O)N1CCN(c2ccccc2)CC1` (stereo not given): the Potency is 20.6 µM (active).

`COc1ccc(CNc2nccs2)cc1`: the Potency result is “inactive”.

Turning to `CC(C)(C)C1CCC(NC(=O)c2cnn3c2NC(=C2CC2)C=C3C(F)F)CC1` (stereo not given), the Potency was 7.94 µM (active).

On to `CC(C)c1ccc(NC(=O)NC2CCCCC2)cc1`, for which the Potency was 20.6 µM (active).

With `Cc1ccc(C)c(OCC(=O)Nc2sc3c(c2C#N)CCCC3)c1C`, the Potency is 9.2 µM (active).

For `COC(C)C(C(=O)OCC1=CCN2CC[C@H](O)[C@@H]12)C(C)C` (stereo not given in full), the activity change, negative = growth inhibition is -18.8% [at 9.04 µM] (inactive).

Take `Cc1cc(C)cc(NC(=O)COC(=O)c2cc(C)oc2C)c1`: the Potency result is “inactive”.

As to `CCn1nc(C)cc1C(=O)N1CCCC(C(=O)c2cccc(OC)c2)C1` (stereo not given), the Potency result was “inactive”.

As for `O=C(c1ccc(Cn2cc([N+](=O)[O-])cn2)o1)N1CCCC1`, the Potency entry was “inactive”.

Regarding `COc1ccc(S(=O)(=O)N2CCC(C(=O)NCCC(=O)NCc3cccc(OC)c3)CC2)cc1`, the Potency result is “inactive”.

For `COc1ccc(C(=O)NCc2ccc(C)cc2)cc1S(=O)(=O)N1CCCC1`, the Potency result is “inactive”.

On to `Cc1cc(-n2cnc(-c3cn(C)nc3C)n2)no1`, for which the Potency entry is “inactive”.

Turning to `C=C(C)c1cccc(C(C)(C)NC(=O)NCCN(CC)CC)c1`, the Potency entry was “inactive”.

For the molecule `CC(CC(=O)Nc1ccc(F)cc1F)S(=O)(=O)c1ccc2c(c1)NC(=O)CO2` (stereo not given), the Potency entry was “inactive”.

In the case of `N#CCCn1cnc2ccccc21`, the Potency entry was “inactive”.

Consider `CCC(=O)OCc1c(C(F)(F)F)nn(C)c1Oc1cccc(C(F)(F)F)c1`, for which the Potency result is “inactive”.

For `CCOc1ccccc1-c1nc(CN2CCC(C(=O)N3CCOCC3)CC2)c(C)o1`, the Potency entry was “inactive”.

Regarding `CC1CCN(C(=O)COC(=O)c2cc(=O)[nH]c3ccccc23)CC1`, the Potency result is “inactive”.

Consider `Cc1nc(CNS(=O)(=O)c2cccnc2)cs1`, for which the Potency entry is “inactive”.

As to `CCOC(=O)CSc1nc2c(sc(=S)n2CCc2ccccc2)c(=O)n1Cc1ccco1`, the Potency was 16.4 µM (active).

For `CCOC(=O)C(C(=O)OCC)C(C#N)c1ccccc1` (stereo not given), the Potency result was “inactive”.

As to `COc1ccccc1NC(=O)c1ccc2nc(N3C(=O)CCC3=O)sc2c1`, the Potency entry is “inactive”.

For `CCOc1ccc(-n2c(SCC(=O)NC3CCS(=O)(=O)C3)nnc2-c2cccnc2)cc1` (stereo not given), the Potency entry was “inactive”.

Turning to `N#C/C(=C1/CCCN1)c1ccccn1`, the Potency entry is “inactive”.

In the case of `O=C1NC[C@H](CCCCN2C[C@H](Cc3ccc(O)cc3)N(CC3CCCCC3)C(=O)C2=O)N(CCc2ccccc2)C1=O`, the Potency result was “inactive”.

In the case of `O=C(NC1CCCCC1)c1ccc(CNc2c(N3CCOCC3)c(=O)c2=O)cc1`, the Potency result is “inactive”.

For the molecule `NC(=O)c1ccccc1N(Cc1ccccc1)S(=O)(=O)c1ccccc1`, the Potency entry is “inactive”.

As to `CCOC(=O)[C@H]1[C@H]2COc3ccc(OC)cc3[C@@H]2N2C(=O)c3ccc(F)cc3NC(=O)[C@@]12C`, the Potency entry is “inactive”.

For `COC(=O)[C@H]1[C@H]2C[C@H]3c4[nH]c5ccccc5c4CCN3C[C@@H]2CC[C@@H]1O`, the Potency result is “inactive”.

On to `CCC(=O)NCCc1nc2ccccc2n1CC`, for which the Potency result was “inactive”.

For the molecule `O=C(CSc1nccn1-c1ccc(F)cc1)Nc1cccc2ccccc12`, the Potency is 14.6 µM (active).

`O=C(COC(=O)c1c(Cl)cccc1Cl)Nc1cccc(S(=O)(=O)NC2=NCCCCC2)c1`: the Potency result is “inactive”.

For `CCC(C)N(C(=O)COC(=O)C1C(C(=O)OC)=C(C)NC(C)=C1C(=O)OC)C1CCS(=O)(=O)C1` (stereo not given), the Potency entry is “inactive”.

Regarding `Cc1ccc(CN2CCC(CNC(=O)c3cnn(-c4ccccc4Cl)c3C3CCN(C(=O)OC(C)(C)C)CC3)CC2)cc1`, the Potency is 4.61 µM (active).

As to `CN(CCO)Cc1csc2ccc(Br)cc12`, the Potency entry is “inactive”.

In the case of `CCOC(=O)/C(C#N)=C/c1ccc(N2CCCCC2)cc1`, the Potency result is “inactive”.

Take `CC1CCCN(S(=O)(=O)c2ccc(C(=O)Nc3nnc(-c4ccncc4)o3)cc2)C1` (stereo not given): the Potency was 10.3 µM (active).

Turning to `CS(=O)(=O)c1ccc(C(=O)NNC(=O)c2cccs2)cc1`, the Potency result was “inactive”.

For `O=[N+]([O-])c1ccc(F)cc1Oc1nc(-c2cccnc2)nc2ccccc12`, the Potency is 18.4 µM (active).

Regarding `COCCn1c(=O)[nH]c2cc(C(=O)NCc3cccnc3)ccc2c1=O`, the Potency entry was “inactive”.

For the molecule `CN(C(=O)c1ccno1)c1nnc(-c2cccnc2)s1`, the Potency result was “inactive”.

For the molecule `Cc1ccn2c(=O)nc(SCC(=O)NCc3ccc4c(c3)OCO4)nc2c1`, the Potency result was “inactive”.

Turning to `CS(=O)(=O)N1CCN=C1SCc1ccc(F)cc1`, the Potency result is “inactive”.

As for `CNC(=S)NNC(=O)c1oc2nc(-c3ccccc3)cc(-c3ccco3)c2c1N`, the Potency result was “inactive”.

Take `CNC(=O)C[C@H]1C(=O)N(Cc2ccccc2)C[C@@H]1CSC`: the Potency result was “inactive”.

As to `CN1CCN(Cc2nc3c(c(=O)n(C)c(=O)n3C)n2Cc2cccc3ccccc23)CC1`, the Potency result is “inactive”.

For `Cc1c(C(=O)c2cccc([N+](=O)[O-])c2)c2ccccn2c1CCC#N`, the Potency entry is “inactive”.

Turning to `COc1ccc(C2OC(CCc3ccccc3)Cc3[nH]c(=S)[nH]c(=O)c32)cc1` (stereo not given), the Potency is 18.4 µM (active).

`COc1ccc(COC(=O)N/N=C(\C)CC(=O)Nc2ccc(Cl)cc2)cc1`: the Potency result is “inactive”.

On to `CC(C)[C@@H]1NC(=O)[C@H](Cc2ccccc2)NC(=O)[C@@H](CC(=O)O)NC(=O)CNC(=O)[C@H](CCCNC(=N)N)NC1=O`, for which the Potency entry was “inactive”.

As for `Cc1noc(C)c1C(=O)NC(C)c1ccc2c(c1)OCO2` (stereo not given), the Potency entry is “inactive”.

As to `CC(=O)c1cccc(NC(=O)COc2ccc(S(=O)(=O)N3CCOCC3)cc2)c1`, the Potency result is “inactive”.

With `O=C1CN(C(=O)COc2c(Cl)cccc2Cl)c2ccccc2N1`, the Potency result is “inactive”.

For the molecule `COc1ccc(C2/C(=C(/O)c3ccccc3)C(=O)C(=O)N2c2ncccn2)cc1OC` (stereo not given), the Potency result was “inactive”.

For the molecule `C=CCNC(=S)NNC(=O)c1ccc(Br)o1`, the Potency result was “inactive”.

Turning to `Cn1c(Cc2cccs2)nnc1SCC(=O)Nc1ccccc1`, the Potency result was “inactive”.

In the case of `COc1ccc(C2c3ccc(O)cc3Oc3ncn(CCCO)c(=N)c32)cc1OC` (stereo not given), the Potency result was “inactive”.

As for `CN(C)Cc1c(O)ccc2c(=O)c(-c3ccccc3Cl)coc12`, the Potency result is “inactive”.

For `CCN1C(=O)N[C@@H](c2ccccc2)C(C(=O)OC)=C1C`, the Potency entry is “inactive”.

In the case of `COc1ccc(-c2onc(C)c2C)cc1S(=O)(=O)NCc1cccs1`, the Potency is 18.4 µM (active).

Regarding `CCCCCCCCCCOC(=O)Cn1c(COc2ccc(C)cc2)[n+](C)c2ccccc21`, the Potency is 3.26 µM (active).

With `Cn1c(=O)c(=O)n(C)c2cc(S(=O)(=O)NCCc3ccccc3)ccc21`, the Potency entry was “inactive”.

For `O=C(CC1SC(N2CCOCC2)=NC1=O)Nc1ccccc1F` (stereo not given), the Potency entry is “inactive”.

Turning to `COc1ccc(CNC(=O)CN2C(=O)NC3(CCCc4sccc43)C2=O)cc1` (stereo not given), the Potency result is “inactive”.

For the molecule `CCCCc1nc(SCC(=O)Nc2nnc(C(C)C)s2)n[nH]1`, the Potency entry was “inactive”.

For the molecule `O=c1c2ccccc2nc(CSc2nnnn2-c2ccccc2)n1-c1ccccc1`, the Potency entry was “inactive”.

Consider `CN(C(=O)COC(=O)CCCc1c[nH]c2ccccc12)c1c(N)n(Cc2ccccc2)c(=O)[nH]c1=O`, for which the Potency entry was “inactive”.

As to `C/C(=N\Nc1nc(Nc2ccccc2)nc(N2CCOCC2)n1)c1cccs1`, the Potency is 20.6 µM (active).

Consider `N#C/C(=C/c1cccc([N+](=O)[O-])c1)c1nnc2n1CCCCC2`, for which the Potency is 13 µM (active).

For `CCOC(=O)c1c(NC(C)=O)c2c3c(sc2n1Cc1c(C)cc(C)cc1C)CCCC3`, the Potency is 13 µM (active).

With `COc1cccc(NCCC(=O)c2cccc([N+](=O)[O-])c2)c1`, the Potency is 14.6 µM (active).

Regarding `CCOc1cccc(C(=O)Nc2cccnc2)c1`, the Potency entry is “inactive”.

For `Cc1ccc(S(=O)(=O)N2CCN(c3nc(-n4cnc5ccccc54)nc4ccccc34)CC2)cc1`, the Potency result is “inactive”.

`O=c1ccn(Cc2ccccc2Cl)cc1`: the Potency result was “inactive”.

In the case of `CSc1ccccc1C(=O)OCC(=O)N1CCN(C(C)=O)CC1`, the Potency result is “inactive”.

As for `CN(CCOc1ccc(CC2SC(=O)NC2=O)cc1)c1ccccn1` (stereo not given), the Potency entry is “inactive”.

Take `Cc1nn(CC(=O)Nc2ccc3c(c2)OCO3)c(C)c1[N+](=O)[O-]`: the Potency entry was “inactive”.

As for `C=C(C)c1cccc(C(C)(C)NC(=O)N2CCN(c3ncccn3)CC2)c1`, the Potency entry is “inactive”.

`COc1ccc(-n2c(C)cc(C(=O)CSc3nnc(-c4cccs4)o3)c2C)cc1`: the Potency was 16.4 µM (active).

Regarding `CC(=O)Nc1ccc(NC(=O)C(C)OC(=O)C2CC(=O)N(CCc3ccccc3)C2)cc1` (stereo not given), the Potency result was “inactive”.

With `Cc1ccccc1CSc1nnc(-c2cccnc2)n1N`, the Potency result was “inactive”.

`CN(C)CCCNC(=S)NCc1ccc(Cl)cc1`: the Potency entry was “inactive”.

As to `Cc1nn(C)c(C)c1CN(C(=O)CCc1nnc(Cc2c[nH]c3ccccc23)o1)C(C)C`, the Potency was 16.4 µM (active).

`O=C(Nc1c(-c2ccccc2)nc2c(Br)cc(Br)cn12)c1ccco1`: the Potency entry is “inactive”.

In the case of `CCOC(=O)C1CSC(CC(=O)Nc2ccc(OCC)cc2)C(=O)N1` (stereo not given), the Potency entry is “inactive”.

With `CCCS(=O)(=O)c1c(Nc2ccccc2C)sc(C(=O)c2ccccc2)c1N`, the Potency was 16.4 µM (active).

Regarding `CC(C)C1=CC2=CC[C@H]3[C@](C)(C(=O)O)CCC[C@]3(C)C2CC1` (stereo not given in full), the activity change, negative = growth inhibition is 3.41% [at 9.04 µM] (inactive).

As to `COCCn1c(=O)c(-c2cccs2)nc2cncnc21`, the Potency entry was “inactive”.

Consider `O=C(c1ccc2c(c1)C(=O)N(Cc1ccncc1)C2=O)N1CCN(S(=O)(=O)c2ccc(OC(F)(F)F)cc2)CC1`, for which the Potency entry is “inactive”.

For the molecule `CC(C)Cn1c(CCC(=O)O)ccc1-c1cccs1`, the Potency result is “inactive”.

On to `COc1cccc(-c2cnc(OC(C)(C)C)nc2OC(C)(C)C)c1`, for which the Potency entry is “inactive”.

As for `CCn1c(=O)cc(OCC(=O)NCCCN2CCN(c3cccc(Cl)c3)CC2)c2ccccc21`, the Potency is 20.6 µM (active).

In the case of `O=C(c1cc(S(=O)(=O)N2CCOCC2)ccc1Cl)N1CCOCC1`, the Potency entry was “inactive”.

`CC1(C(=O)NCc2ccc3c(c2)OCO3)CCN1C(=O)Cc1cccs1` (stereo not given): the Potency entry is “inactive”.
